Measurements as given in PubChem BioAssay (NCI).
The panel holds about 83,000 compounds, 20% with a hit somewhere; the sample as a whole holds those more often.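 Cell lines were cultured in 96-well plates, exposed to a single compound concentration, and assessed for percent growth 48 hours later.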 Calls of active or inactive are those of the source. Rule for the calls: active = growth percent below 10; inactive = the rest.

Experiments:
Assay in all cases: NCI-60 one-dose screen, 48 h (100 = growth as untreated, 0 = no growth, -100 = all killed)
Settings in all cases: 10 µM unless noted
T-47D breast = tested on: T-47D breast
BT-549 breast = tested on: BT-549 breast
MDA-MB-435 melanoma = tested on: MDA-MB-435 melanoma
SW-620 colon = tested on: SW-620 colon
HCT-116 colon = tested on: HCT-116 colon
HCC-2998 colon = tested on: HCC-2998 colon
KM12 colon = tested on: KM12 colon
MCF7 breast = tested on: MCF7 breast

Measured: growth

CCc1cccc(Sc2cc(C(=O)N3Cc4ccc(OCCN(C)C)cc4C3)ccc2O)c1
inactive: T-47D breast 37.2% | BT-549 breast 70.1% | MDA-MB-435 melanoma 64.1% | SW-620 colon 41.9% | HCT-116 colon 49.5% | HCC-2998 colon 75% | KM12 colon 23.5%

CCOC(=O)c1c(C)nc2ccccc2c1/C=C/c1ccc(OC)cc1
inactive: T-47D breast 22.2% | BT-549 breast 53.3% | MDA-MB-435 melanoma 61.7% | SW-620 colon 85.1% | MCF7 breast 63.9% | HCC-2998 colon 77.8% | KM12 colon 70.7%

C=C1C(=O)O[C@H]2[C@H]1CC/C(COC(=O)NCc1ccc(Cn3c(=O)sn(-c4ccc(OC)cc4)c3=O)cc1)=C\CC[C@@]1(C)O[C@@H]21
active: SW-620 colon -59.8% | HCT-116 colon 5.31%
inactive: T-47D breast 18.5% | BT-549 breast 73.1% | MDA-MB-435 melanoma 67.1% | HCC-2998 colon 97.5% | KM12 colon 95.3%

O=C1/C(=C/c2cccc([N+](=O)[O-])c2)COc2ccc(O)cc21
inactive: T-47D breast 46.2% | BT-549 breast 63.3% | MDA-MB-435 melanoma 12.4% | HCC-2998 colon 58.7% | KM12 colon 15.5%
active: SW-620 colon -47.3% | HCT-116 colon -44.6%

Cc1cc(N2CCCCC2)nc(N2CCN(CC(=O)Nc3ccc4c(ccn4Cc4ccccc4)c3)CC2)n1
inactive: T-47D breast 32.8% | BT-549 breast 82.7% | MDA-MB-435 melanoma 77.8% | SW-620 colon 73.6% | HCT-116 colon 43.6% | HCC-2998 colon 93.3% | KM12 colon 49.1%

O=C1c2cccnc2C(=O)c2c1c(C(=O)OCCCN1CCCCC1)c1ccccn21
inactive: T-47D breast 24%
active: BT-549 breast -24.1% | MDA-MB-435 melanoma -41.5% | SW-620 colon -60.1% | HCC-2998 colon -35.7% | KM12 colon -33.2%

O=C(CCCCNC(=O)c1cc(=O)c(O)co1)Nc1ccccc1
inactive: T-47D breast 34.6% | BT-549 breast 98.4% | MDA-MB-435 melanoma 98.1% | MCF7 breast 66.1% | HCT-116 colon 30% | HCC-2998 colon 110% | KM12 colon 99.7%

CCNc1nc(-c2ccc(F)cc2)c(C#N)c(=O)n1C
inactive: T-47D breast 39.3% | BT-549 breast 42.1% | MDA-MB-435 melanoma 75.2% | MCF7 breast 63.4% | HCT-116 colon 52.1% | HCC-2998 colon 88.8% | KM12 colon 72.1%

CC(=O)N(Cc1ccccc1)c1nc2ccc(O)c(CN(C)C)c2s1
inactive: T-47D breast 85.2% | BT-549 breast 96.6% | MDA-MB-435 melanoma 99.7% | MCF7 breast 87.8% | HCT-116 colon 102% | HCC-2998 colon 105% | KM12 colon 102%

CN(Cc1cnc2nc(N)nc(N)c2n1)c1c(Cl)cc(C(=O)NC(CCC(=O)O)C(=O)O)cc1Cl (configuration not stated)
inactive: T-47D breast 53.2% | BT-549 breast 21.9% | MDA-MB-435 melanoma 25.7% | MCF7 breast 19.2% | HCT-116 colon 18.9% | HCC-2998 colon 20.9% | KM12 colon 29.6%

C#CCOc1ccc2ncnc(Nc3cccc(NC(=O)CCl)c3)c2c1
inactive: T-47D breast 85.2% | BT-549 breast 68.6% | MDA-MB-435 melanoma 81.7% | MCF7 breast 41.9% | HCT-116 colon 22.9% | HCC-2998 colon 99.4% | KM12 colon 71%

CCCCCn1sc(=O)n(Cc2ccc(CNC(=O)OCc3ccc4c(Cl)cc(Cl)c(O)c4n3)cc2)c1=O
inactive: T-47D breast 60.8% | BT-549 breast 71.1% | MDA-MB-435 melanoma 68% | MCF7 breast 69.5% | HCT-116 colon 44.6% | HCC-2998 colon 95.2% | KM12 colon 57.5%

COc1cc(C(=O)C(=O)c2cc(OC)c(O)c(OC)c2)cc(OC)c1O
inactive: T-47D breast 98.1% | BT-549 breast 120% | MDA-MB-435 melanoma 103% | MCF7 breast 96.5% | HCT-116 colon 104% | HCC-2998 colon 92.1% | KM12 colon 107%

O=C(c1ccc(F)c(Cl)c1)N1c2ccccc2Sc2ccccc21
active: MDA-MB-435 melanoma 8.14%
inactive: T-47D breast 61% | BT-549 breast 57.6% | MCF7 breast 51.2% | HCT-116 colon 31.4% | HCC-2998 colon 62.3% | KM12 colon 39.6%

NC(=S)N/N=C/c1cn(-c2ccccc2)nc1-c1cc2ccccc2oc1=O
active: MDA-MB-435 melanoma -47.5%
inactive: T-47D breast 47.8% | BT-549 breast 42.5% | MCF7 breast 33.3% | HCT-116 colon 27.2% | HCC-2998 colon 88.4% | KM12 colon 30.9%

COc1cc(C(=O)c2c(N)ncn2-c2ccccc2)cc(OC)c1OC
inactive: T-47D breast 101% | BT-549 breast 98.8% | MDA-MB-435 melanoma 43.8% | MCF7 breast 87.1% | HCT-116 colon 90.3% | HCC-2998 colon 99.6% | KM12 colon 72.4%

O=C(Cn1nnc2ccccc21)N/N=C/c1ccccc1F
inactive: T-47D breast 92% | BT-549 breast 101% | MDA-MB-435 melanoma 102% | MCF7 breast 89.9% | HCT-116 colon 101% | HCC-2998 colon 115% | KM12 colon 91.9%

CS(=O)(=O)Cc1cnc(C2OCCO2)s1
inactive: T-47D breast 129% | BT-549 breast 97.6% | MDA-MB-435 melanoma 109% | MCF7 breast 96.4% | HCT-116 colon 98.8% | HCC-2998 colon 107% | KM12 colon 88.9%

N#Cc1c(N2CCOCC2)nc(=S)[nH]c1-c1ccccc1
inactive: T-47D breast 37.3% | BT-549 breast 57.7% | MDA-MB-435 melanoma 82.2% | HCT-116 colon 86.6% | HCC-2998 colon 79.1% | KM12 colon 77.6%

COc1ccc(C/C(C)=C(/c2ccc(OCCN3CCCCCC3)cc2)c2ccc(OC(=O)NCc3ccccc3)cc2)cc1
inactive: T-47D breast 50.8% | BT-549 breast 100% | MDA-MB-435 melanoma 95.3% | MCF7 breast 29.9% | HCT-116 colon 64.7% | HCC-2998 colon 89.1% | KM12 colon 80.9%

CCOC(=O)/C=C/c1c(C)[nH]c(=O)[nH]c1=O
inactive: T-47D breast 102% | BT-549 breast 99.1% | MDA-MB-435 melanoma 109% | HCT-116 colon 53% | HCC-2998 colon 107% | KM12 colon 93.4%

NNC(=S)N/N=C/c1ccccn1
inactive: BT-549 breast 55% | MDA-MB-435 melanoma 46.4% | HCT-116 colon 19.8% | HCC-2998 colon 28.8% | KM12 colon 29.2%
active: T-47D breast 9.69%

COC(c1ccc2ccccc2c1)C(C)C(F)F (configuration not stated)
inactive: T-47D breast 90% | BT-549 breast 95% | MDA-MB-435 melanoma 96% | HCT-116 colon 87.7% | HCC-2998 colon 114% | KM12 colon 107%

COc1ccccc1-n1c(-c2cc(O)ccc2C)cn2c3c(=O)[nH]c(=O)n(C)c3nc12
inactive: T-47D breast 87.8% | BT-549 breast 100% | MDA-MB-435 melanoma 104% | MCF7 breast 84.1% | HCC-2998 colon 98.6% | KM12 colon 108%

O=C1Nc2ccccc2C2c3cccn3-c3ccccc3N12 (configuration not stated)
active: MDA-MB-435 melanoma 7.5%
inactive: T-47D breast 76% | BT-549 breast 82.7% | MCF7 breast 60.1% | HCC-2998 colon 77.2% | KM12 colon 62.3%

Nc1c(C(=O)O)cc(Cl)cc1[N+](=O)[O-]
inactive: T-47D breast 95.6% | BT-549 breast 109% | MDA-MB-435 melanoma 105% | HCT-116 colon 94.6% | HCC-2998 colon 95.1% | KM12 colon 105%

CC/C(Cc1ccccc1)=C(\c1ccc(OCCN2CCCCCC2)cc1)c1ccc(OC(=O)NCc2ccccc2)cc1
active: HCT-116 colon 2.8%
inactive: T-47D breast 40.9% | BT-549 breast 81.9% | MDA-MB-435 melanoma 79.6% | MCF7 breast 13.7% | HCC-2998 colon 65.2% | KM12 colon 67.9%

O=C(CN1CCN(c2cc3c(cc2F)c(=O)c(C(=O)O)cn3C2CC2)CC1)N/N=C/c1ccncc1
inactive: T-47D breast 96.8% | BT-549 breast 95.7% | MDA-MB-435 melanoma 97.5% | MCF7 breast 92.4% | HCC-2998 colon 110% | KM12 colon 101%

Oc1c(I)cc(-c2nc3ccccc3s2)cc1CN(Cc1ccccn1)Cc1ccccn1
inactive: T-47D breast 17% | BT-549 breast 22% | MDA-MB-435 melanoma 33.3% | MCF7 breast 13.7% | HCT-116 colon 16.1% | KM12 colon 28.4%
active: HCC-2998 colon 9.25%

CC(C)CSc1oc(-c2ccccc2)nc1S(=O)(=O)c1ccccc1
inactive: T-47D breast 62.4% | BT-549 breast 102% | MDA-MB-435 melanoma 105% | HCT-116 colon 81.9% | HCC-2998 colon 100% | KM12 colon 96%

CCNCc1ccc(O)c2ncccc12
inactive: T-47D breast 27.3% | BT-549 breast 40.8% | MDA-MB-435 melanoma 16.6% | MCF7 breast 17.3% | HCT-116 colon 21.6% | HCC-2998 colon 45.9% | KM12 colon 29.2%

c1ccc(CCc2ccccc2-c2cc(-c3ccccc3)on2)cc1
inactive: T-47D breast 55.4% | BT-549 breast 102% | MDA-MB-435 melanoma 105% | MCF7 breast 74.7% | HCT-116 colon 59.8% | HCC-2998 colon 90.4% | KM12 colon 87.5%

C=C1C(=O)O[C@H]2[C@H]1CC/C(CNC(=O)c1cc3ccccc3[nH]1)=C\CC[C@@]1(C)O[C@@H]21
active: T-47D breast -42.2% | BT-549 breast -79.8% | MDA-MB-435 melanoma -37.2% | MCF7 breast -56.7% | HCT-116 colon -84% | HCC-2998 colon -75.5% | KM12 colon -38.4%

Cn1cc(C(=O)c2nc(-c3c[nH]c4ccc(Br)cc34)no2)c2cc(Br)ccc21
inactive: T-47D breast 71.8% | BT-549 breast 79% | MDA-MB-435 melanoma 63.3% | HCT-116 colon 63.5% | HCC-2998 colon 103% | KM12 colon 55.2%
